An excerpt weighted towards active compounds, which were near 3.1% of everything screened.
14-3-3 Bad inh = disrupts binding of bovine 14-3-3 zeta to phospho-Bad peptide; P63103; TR-FRET 14-3-3zeta/Dy647-pBad peptide displacement, 1 h; inhibition, % at 21.7 µM; hit rate 0.71% among 220,000;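 active = inhibition above about 70%, limit read from the data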;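 note: 0% = full 14-3-3 plus peptide FRET controls and 100% = background without 14-3-3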
Target sequence (P63103 whole entry, looked up): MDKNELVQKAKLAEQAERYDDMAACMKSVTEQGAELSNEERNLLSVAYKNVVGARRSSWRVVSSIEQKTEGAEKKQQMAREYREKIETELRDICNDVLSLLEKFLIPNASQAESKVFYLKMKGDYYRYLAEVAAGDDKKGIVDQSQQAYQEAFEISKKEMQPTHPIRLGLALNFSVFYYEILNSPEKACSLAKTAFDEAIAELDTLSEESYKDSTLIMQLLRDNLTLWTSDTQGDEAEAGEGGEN
Mcl-1 Bim block = human Bim-Mcl-1 interaction inhibition | Q07820 | Bead-based flow cytometry, Bim peptide-Mcl-1 binding | inhibition, % at 10 µM | hit rate 0.1% among 190,000 | AID 1009; in the data active = inhibition above about 40%;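 note: 0% = no compound tracer wells and 100% = peptide blocker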
Target sequence (Q07820 whole entry, looked up): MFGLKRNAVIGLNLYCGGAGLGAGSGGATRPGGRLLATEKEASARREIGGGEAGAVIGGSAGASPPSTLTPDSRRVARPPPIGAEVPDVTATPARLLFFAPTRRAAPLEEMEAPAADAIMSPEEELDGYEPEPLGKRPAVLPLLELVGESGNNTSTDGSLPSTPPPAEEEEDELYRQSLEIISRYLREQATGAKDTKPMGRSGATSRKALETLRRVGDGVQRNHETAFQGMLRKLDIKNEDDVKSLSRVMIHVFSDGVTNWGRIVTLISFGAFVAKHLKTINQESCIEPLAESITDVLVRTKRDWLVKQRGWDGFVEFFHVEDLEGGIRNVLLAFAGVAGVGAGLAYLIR
Mcl1 Bid PPI = disrupts binding of human Mcl-1 to Bid peptide; hit rate 0.97% among 220,000; inhibition, % at 21.7 µM; TR-FRET Mcl-1/Bid-Dy647 peptide binding, 1536-well; AID 1021; Q07820;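 active = compounds that cut the binding signal by more than half at the single screening dose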;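 note: His-tagged Mcl-1 with europium anti-His antibody binding Bid BH3 peptide; 0% = Mcl-1 plus peptide wells and 100% = peptide-only wells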
NCF1 inh = p47phox (human) inhibition. p47phox/p22phox peptide binding, fluorescence polarization, 2 h. inhibition, % at 24.7 µM. hit rate 0.53% among 220,000;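 active = inhibition above about 30%, limit read from the data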;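 note: 0% = p47phox with labelled peptide and 100% = labelled peptide alone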
Mcl1 Noxa PPI = disrupts binding of human Mcl-1 to Noxa peptide | TR-FRET Mcl-1/Noxa peptide binding, 2 h | hit rate 1.5% among 220,000 | inhibition, % at 21.7 µM | AID 1022 | Q07820;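 active = compounds that cut the protein-peptide binding signal by more than 50% relative to plate controls in a single-dose test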;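 note: His-tagged Mcl-1 with rhodamine Noxa BH3 peptide and terbium anti-His antibody; 0% = Mcl-1 plus Noxa peptide wells and 100% = peptide-only wells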
* = called active by the depositor; nt = no result given.

SMILES	14-3-3 Bad inh	Mcl-1 Bim block	Mcl1 Bid PPI	NCF1 inh	Mcl1 Noxa PPI
COc1cccc(NC(=O)CN(C)CC(=O)NC(C)c2ccccc2)c1 (stereo not drawn)	-0.2	nt	2.9	-1.5	-8.2
COc1ccc(C2C(C#N)=C(N)OC3=C2C(=O)CC(C)C3)c(OC)c1OC (stereo not drawn)	-1.5	-6.0	52.5*	-14.2	17.6
COc1cc(/C=C/C(=O)OCC(=O)Nc2cc(C)c(C)cc2[N+](=O)[O-])ccc1O	6.1	nt	41.2	22.6	93.1*
Cc1ccc2[nH]c3c(c2c1)CN(C)CC3	74.5*	-1.0	-14.9	-3.4	-2.1
O=C1c2cccnc2C(Nc2ccccc2)N1Cc1ccco1 (stereo not drawn)	32.9	-3.0	60.0*	4.6	60.2*
O=C(Nc1ccccc1)c1cc2ccc3ccccc3c2s1	1.1	nt	-41.4	-19.3	-48.4
CC(C)N(Cc1cnn(C)c1)Cc1nc(Cc2ccccc2Cl)no1	-7.2	-4.0	-12.5	2.4	-6.8
COc1ccc(-c2cc(C(F)F)n3ncc(C(=O)Nc4cccc(S(=O)(=O)N5CCOCC5)c4)c3n2)cc1	-4.7	2.0	-36.6	-5.3	-16.7
O=C(Nc1ccc(C(F)(F)F)cc1)c1cc(S(=O)(=O)NCC2COc3ccccc3O2)ccc1F (stereo not drawn)	-1.0	-4.0	8.6	-4.1	3.4
Cc1ccc(-n2nnnc2SCC(=O)Nc2cccc(NC(=O)c3ccco3)c2)cc1C	42.4	-3.0	62.8*	22.0	-9.4
O=[N+]([O-])c1ccc(N=Cc2sc3ccccc3c2O)cc1	-4.5	-2.0	23.2	-47.9	33.1
CSCCC(NC(=O)c1ccccc1)C(=O)N/N=C(\C)c1ccccc1 (stereo not drawn)	-4.6	-5.0	-26.9	-3.0	14.7
O=C1C2C3C=CC(CC3)C2C(=O)N1/N=C/c1ccc(O)c(O)c1 (stereo not drawn)	-6.8	-13.0	-88.6	-8.3	25.7
CNc1cccccc1=S	14.1	0.0	-93.1	19.2	57.9*
CN(C)c1ccc(/C=C2\C(=N)N3C(=NC2=O)Sc2cc(S(C)(=O)=O)ccc23)cc1	37.4	nt	63.6*	-60.1	59.9*
CCOC(=O)N1CCc2c(sc3nc4n(c(=O)c23)N=C(c2ccc(OC)cc2)CS4)C1	27.4	nt	5.5	37.9*	10.5
CN1CCN(CCC(=O)N2c3ccccc3Sc3ccc(C(F)(F)F)cc32)CC1	80.2*	5.0	14.9	-9.9	18.9
Cc1ccc(-c2ccc(/C=N/NC(=S)Nc3ccccc3)o2)cc1[N+](=O)[O-]	-2.7	-3.0	-121.0	-31.3	-32.6
NC(=S)NN=C(Cc1ccccc1)Cc1ccccc1	-4.8	2.0	-40.1	-2.8	-1.4
c1ccc(N2CCN(Cc3ccnc4ccccc34)CC2)cc1	71.5*	-5.0	2.5	0.9	25.1
OCCN=Cc1c(O)[nH]c2ccccc12	-17.9	-2.0	-15.6	-16.0	5.8
CCOc1ccccc1NC(=O)C(Sc1ccccc1)c1ccccc1 (stereo not drawn)	-12.4	-1.0	7.7	52.8*	-13.4
O=C(CCCN1C(=O)/C(=C\c2cccc(Br)c2)SC1=S)Nc1cccnc1	29.6	-3.0	59.4*	16.7	38.1
C/C(=N\Nc1ccc(F)cc1F)c1cccs1	-15.8	0.0	-79.7	0.2	-12.2
COc1ccccc1NC(=O)c1sc2ncn(Cc3ccc(C)cc3)c(=O)c2c1C	34.4	-3.0	73.5*	-36.4	13.5
SMILES	14-3-3 Bad inh	Mcl-1 Bim block	Mcl1 Bid PPI	NCF1 inh	Mcl1 Noxa PPI
CCOC(=O)N1CCN(C(=O)c2ccccc2CCc2ccccc2)CC1	-7.2	0.0	-6.6	86.8*	16.5
C=CCn1c(=NC(=O)c2ccc(S(=O)(=O)N3CCCc4ccccc43)cc2)sc2cc(S(N)(=O)=O)ccc21	-2.0	-4.0	-1.1	-24.4	54.5*
O=C(NC(Cc1ccccc1)C(=O)O)c1ccc(S(=O)(=O)N2CCCC2)cc1 (stereo not drawn)	0.1	-3.0	4.9	-17.9	19.8
COc1ccc(-c2csc(Nc3ccccc3)n2)cc1	-7.6	-1.0	-15.5	-15.6	82.7*
CCOC(=O)N1CCC(n2c(SCC(=O)c3ccccc3)nc3ccsc3c2=O)CC1	14.8	0.0	65.1*	2.9	-202.9
COc1ccc(/C=N/Nc2nc(-c3cccnc3)nc3ccccc23)cc1OC	-0.5	nt	-22.4	-10.6	50.1
N#C/C(=C\c1ccc(F)cc1F)S(=O)(=O)c1ccccn1	-3.3	nt	-13.1	-18.1	-29.3
COc1cc(C)c(Cl)cc1S(=O)(=O)NC1CC(C)(C)NC(C)(C)C1	-6.3	0.0	-8.7	-0.6	3.6
CC(C)CC(=O)Nc1nnc(CSCc2ccc(F)cc2)s1	-9.1	nt	-11.4	-11.6	6.1
CNC(=O)/C(C#N)=C/c1c(N(Cc2ccccc2)Cc2ccccc2)nc2c(C)cccn2c1=O	15.4	90.0*	30.4	-6.4	-2.6
Cc1ccc(-n2cnnn2)c2cccnc12	-4.3	8.0	57.2*	-29.7	-31.5
COc1cccc(C(=O)/C=C/Nc2ccc(S(=O)(=O)Nc3onc(C)c3C)cc2)c1	-0.8	66.0*	-12.2	-8.7	2.2
Cc1cc(C)c2c(c1)c(C)cc1nnc(SCC(=O)c3cccs3)n12	73.0*	-3.0	-14.7	1.9	-2.6
CC(C)N(Cc1ccccc1)C(=S)Nc1ccccc1F	-5.0	nt	-4.4	5.0	3.3
COc1ccc(OC)c2c(C)c(C)[nH]c12	-2.3	nt	-152.1	-8.2	-10.4
CC(C)(C)/C(O)=C(/C#N)c1nc2ccccc2[nH]1	-11.5	2.0	-11.9	-12.2	12.2
O=C1COc2ccc(C(=O)COC(=O)c3sc4ccccc4c3Cl)cc2N1	-1.3	0.0	-5.5	0.7	26.4
C/C(=N\NC(=O)c1nn(C)cc1Br)c1cccc(NC(=O)C2CCCC2)c1	9.0	-2.0	-17.3	1.0	-9.9
COc1cc(/C=C/C(=O)OCC(=O)Nc2ccc(C)cc2[N+](=O)[O-])ccc1O	34.6	3.0	-35.8	10.3	54.9*
CN(C)CC(C)(C)CN=Cc1c(O)[nH]c2ccccc12	-13.3	nt	-33.7	88.2*	9.2
COc1ccc(Nc2nc(-c3ccc(OC)cc3)cs2)cc1	-7.5	-6.0	-29.4	-0.1	7.7
O=C(Nc1nc2ccccc2s1)c1cc2c(s1)-c1ccccc1OC2	27.0	0.0	57.4*	-0.7	13.8
CCn1c(=N)c(S(=O)(=O)c2ccccc2)cc2c(=O)n3ccccc3nc21	78.8*	2.0	9.2	17.6	18.6
CC(C)n1c(Nn2cnnc2)nc2ccccc21	-8.4	2.0	-45.8	-10.5	102.6*
CC[C@@H]1CC=C[C@H]2[C@H]1C(=O)N(Cc1ccccc1)[C@H]2c1ccc2ccccc2c1	-0.8	nt	-22.2	-13.2	2.4
CCCCCCCC(=O)NNC(=O)Cc1ccccc1	1.5	0.0	-12.4	2.9	nt

Screening results: PubChem BioAssay, several laboratories
